Most compounds without a hit are left out; they make up all but 3.4% or so of the library.
MITF primary: blocks human microphthalmia-associated transcription factor | AlphaScreen MITF homodimerization, bead proximity signal | inhibition, % at 2.6 µM | 650,000 compounds, 0.91% hits | AID 1259374; in the data active = inhibition above about 50%;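 also: 0% = vehicle wells with protein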
GPR151 ag: activates the human receptor GPR151; Q8TDV0; PathHunter beta-arrestin GPR151 cells, luminescence; activation, % at 11.2 µM; 650,000 compounds, 1% hits; in the data active = activation above about 4.9%;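 also: 0% = median of compound wells and 100% = cells with positive control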
FBW7 act: human FBW7 E3 ligase activation, primary screen; Q969H0; AlphaScreen FBW7–phospho-cyclin E peptide binding, activator screen; normalized activity (activation), % at 26.1 µM; 650,000 compounds, 0.13% hits; AID 1259310; in the data active = normalized activity above about 1.9%;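 also: purified mutant Fbw7 with reduced substrate affinity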
Target sequence (Q969H0 whole entry, looked up): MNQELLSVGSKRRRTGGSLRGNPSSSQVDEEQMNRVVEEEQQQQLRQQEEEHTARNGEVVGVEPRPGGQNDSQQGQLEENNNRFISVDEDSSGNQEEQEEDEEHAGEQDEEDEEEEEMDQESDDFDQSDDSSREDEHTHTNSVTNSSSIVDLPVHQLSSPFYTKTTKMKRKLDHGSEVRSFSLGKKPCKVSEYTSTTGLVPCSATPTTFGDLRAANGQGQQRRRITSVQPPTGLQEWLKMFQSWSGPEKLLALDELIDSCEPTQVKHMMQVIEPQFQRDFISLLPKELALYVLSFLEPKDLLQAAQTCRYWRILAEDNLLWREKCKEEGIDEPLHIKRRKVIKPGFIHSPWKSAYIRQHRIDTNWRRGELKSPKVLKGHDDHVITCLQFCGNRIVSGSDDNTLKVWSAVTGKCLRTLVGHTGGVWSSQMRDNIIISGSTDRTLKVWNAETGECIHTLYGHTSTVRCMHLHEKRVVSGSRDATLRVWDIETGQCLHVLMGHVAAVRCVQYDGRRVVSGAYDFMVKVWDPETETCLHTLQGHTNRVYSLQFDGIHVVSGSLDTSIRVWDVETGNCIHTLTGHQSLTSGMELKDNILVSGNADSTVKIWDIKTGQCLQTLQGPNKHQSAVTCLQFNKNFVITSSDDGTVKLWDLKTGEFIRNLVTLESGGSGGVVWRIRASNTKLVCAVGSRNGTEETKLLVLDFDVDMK
TEAD-YAP block: TEAD-YAP interaction inhibition | HEK-TIYL cells, TEAD-Gal4/YAP UAS-luciferase luminescence | inhibition, % at 9.12 µM | 640,000 compounds, 1.4% hits | AID 1259422; in the data active = inhibition above about 32%;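 also: 0% = median of test compound wells and 100% = reference inhibitor wells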
* = called active by the depositor.

SMILES	MITF primary	GPR151 ag	FBW7 act	TEAD-YAP block
COc1ccc(CCNc2nc(-c3cccc(C(C)=O)c3)nc3c2ncn3-c2ccsc2)cc1	0	1	0	-1
COc1cccc(-c2noc(C3CCCN(C(=O)CC(C)C)C3)n2)c1 (stereo not drawn)	-7	2	0	-25
Cc1c(C)n2c3c(=O)[nH]c(=O)n(C)c3nc2n1C1CC(C)CC(C)(C)C1 (stereo not drawn)	12	1	0	-5
COc1ccc(OCC(=O)Nc2cc([N+](=O)[O-])ccc2O)cc1	-1	-7	0	90*
Oc1c(CN2CCCCC2)cc(Br)c2cccnc12	98*	0	-1	58*
O=C(/C=C/Nc1cccc(Br)c1)c1cccs1	-10	-1	0	-55
N/C(=N\N=C/c1ccc(O)cc1)c1ccccn1	29	-7	-1	93*
Cc1ccccc1Cn1nc(C)c(NC(=O)c2cc(C3CC3)on2)c1C	-2	0	2.1*	4
COCCNS(=O)(=O)Cc1ccc(Cl)cc1	-7	1	0	-7
COc1ccc(C(C)NC(=O)c2cccc(C)c2)cc1OC (stereo not drawn)	-2	0	0	6
O=C(CSc1nnc(-c2ccccn2)n1-c1ccccc1Cl)Nc1nccs1	-2	0	0	59*
CC(C)(C)OC(=O)N/N=C/c1cccc(O)c1	3	-4	0	84*
O=C1NC2(CCN(C(=O)c3nccc4ccccc34)CC2)Nc2ccc(Cl)cc21	-9	1	0	78*
CC1=NOC(=O)/C1=C/c1ccc(-c2ccc(C(=O)O)cc2)o1	57*	0	0	7
NC(=O)c1ccc(N2C(=O)c3ccccc3C2=O)cc1Cl	-1	0	0	4
Cc1ccc(/C=C2/SC(=Nc3cccc(C)c3)NC2=O)cc1	-12	-1	0	8
CN(c1ccccc1)S(=O)(=O)c1ccc2c(c1)oc(=O)n2C	10	-1	1	56*
COc1cccc(C2=NN3C(C2)c2cccc(OC)c2OC3c2cccc(Cl)c2)c1 (stereo not drawn)	4	1	0	29
Cc1cc(Cn2cnc3ccccc32)c(C)cc1Cn1cnc2ccccc21	8	0	0	36*
CCc1c(C(=O)N/N=C/c2ccc(N(CC)CC)cc2O)nnn1-c1nonc1N	9	-1	0	41*
O=C(N/N=C/c1c(O)ccc2ccccc12)c1cccnc1	70*	0	0	81*
O=C1C2=C(Nc3[nH]c(=O)[nH]c(=O)c3C2c2ccc(Cl)cc2)c2ccccc21 (stereo not drawn)	26	0	0	42*
Cc1cc(=O)[nH]c(SCC(=O)Nc2ccc([N+](=O)[O-])cc2C#N)n1	17	-1	0	-33
COc1ccc(C(=O)NCc2nnc(SCC(=O)N3N=C(c4ccc(Br)cc4)CC3c3ccc(F)cc3)n2C)cc1 (stereo not drawn)	11	-1	0	12
COc1ccc(OC)c(-c2noc(N3CCN(C(=O)c4ccco4)CC3)n2)c1	-4	-1	0	0
SMILES	MITF primary	GPR151 ag	FBW7 act	TEAD-YAP block
FC1(F)Oc2ccc(Nc3nccc(-c4cncc(N5CCOCC5)c4)n3)cc2O1	22	-2	0	-3
COCCn1nnnc1C(c1ccccc1)N1CCN(c2cc(Cl)ccc2C)CC1 (stereo not drawn)	-14	0	0	-3
C(=N\Nc1ccc2ccccc2n1)/c1cccs1	1	-2	0	60*
Cc1cc(C)cc(OCC(=O)Nc2ccc(NC(=O)c3cccs3)cc2)c1	-11	0	2.2*	-8
OCCC1CCCCN1c1ccnc2c(-c3cccc(C(F)(F)F)c3)cnn12 (stereo not drawn)	-7	-2	0	55*
N#C/C(=C/c1ccccc1O)C(=O)Nc1ccc(O)cc1	3	-7	0	71*
COc1cc(Nc2nccn3c(-c4ccc(N(C)C)cc4)cnc23)cc(OC)c1OC	13	3	-1	55*
CC(=O)Oc1cccc2ccc(/C=C/c3ccc4c(c3)OCO4)nc12	14	-8	0	78*
COc1cccc(C2NC(=O)NC(C)=C2C(=O)OCC2CCCO2)c1OC (stereo not drawn)	6	2	0	-6
Cc1cnc(Nc2ccc(N3CCOCC3)cc2)nc1NCc1ccccc1	30	1	0	37*
Nc1ccc2nc3c(c(Cl)c2c1)CCCC3	9	1	0	33*
C[n+]1ccccc1/C=C/C1=C(c2ccccc2)Oc2ccccc2O1	0	2	0	83*
COC(=O)C1=CN(Cc2ccc(OC)c(OC)c2)C=C(C(=O)OC)C1c1ccc(OCc2ccccc2)c(OC)c1	-14	1	0	-19
O=C(Nc1cccc(O)c1)c1cc(C2CC2)on1	-4	-5	0	84*
OCCC1CCCCN1c1ccnc2c(-c3cccc(F)c3)cnn12 (stereo not drawn)	-18	0	0	93*
COCC[n+]1c(C)cc(/C=C2\Sc3ccccc3N2C)cc1C	-7	0	0	76*
COc1cc(CN2CCc3nnc(CCc4ccccc4)n3CC2)cc(OC)c1O	12	1	0	2
NS(=O)(=O)c1ccc(CCNC(=O)CSc2nc3c(sc(=S)n3Cc3ccco3)c(=O)n2-c2ccc(F)cc2)cc1	-8	0	0	10
CCN1CCN(CC(=O)c2cc(C)n(-c3ccccc3F)c2C)CC1	62*	0	0	-36
Cc1ccc(N2CC(C(=O)O)CC2=O)c(C)c1 (stereo not drawn)	-6	0	0	9
CC(=O)c1ccc(S(=O)(=O)NCCC(C)C)cc1	5	1	0	8
N#Cc1ccccc1Oc1ccc(S(=O)(=O)N2CCCC2)cc1[N+](=O)[O-]	1	1	0	-9
NC(=O)c1ccc(Nc2ncc(Cl)c(-c3ccccc3)n2)cc1	18	0	2.6*	-6
CC(C)CN1CCN(Cc2ccc3cccc(F)c3n2)CC1CCO (stereo not drawn)	6	-1	0	-4
COc1ccc(C2=CC(c3cc(OC)c(OC)c(OC)c3)n3ncnc3N2)cc1 (stereo not drawn)	2	0	0	63*
SMILES	MITF primary	GPR151 ag	FBW7 act	TEAD-YAP block
COCCNC(=O)/C(C#N)=C/C1=C(N2CCOCC2)C(=C\c2ccccc2)/CC1	9	2	-1	9
O=C(Nc1ccc2ncccc2c1)c1ccco1	-8	-1	0	-53
Cc1cn2cc(C(=O)NCCc3ccccc3)nc2s1	10	0	0	7
Cc1nc(NC(=O)c2sc3ccccc3c2Cl)sc1C	7	-8	0	87*
COc1ccc(N2C(=O)/C(=C/c3ccc(OCC(=O)O)cc3)NC2=S)cc1	0	0	0	1
c1ccc(COc2ccc(-c3ccc(OCc4ccccc4)cc3)cc2)cc1	-4	0	0	-2
COc1ccc2c(c1)CC(C(=O)Nc1ccc(-c3cn[nH]n3)cc1)CO2 (stereo not drawn)	-16	1	5.9*	0
CCCc1cc(-c2onc(C)c2-c2ccc3c(c2)OCCCO3)c(O)cc1OC	-15	-1	0	-23
COCCNC(=O)Cn1nc(-c2ccc(OC)c(OC)c2)ccc1=O	-6	1	0	-5
